# This is a sample that favours compounds with a hit; in the whole collection about 10% have one here.
# CtBP-E1A inh – qHTS Assay for Inhibitors of the CtBP/E1A Interaction | activity change, % (test concentration not listed) | AlphaScreen GST-E1A/His-CtBP binding, 1536-well; stronger effect = lower value | actives 0.49% (n = 340,000) | CtBP / adenovirus E1A interaction (AlphaScreen) | AID 651724, 2012; in the data active = activity change below about -65%; inconclusive = mostly about -30% to -63%; also: % is scaled to controls: 0 for no effect and ±100 for the full control effect
#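 Protein mix (5X: 125 nM each GST-E1A, His-CtBP) was incubated with pinned compound 2 h at 37 deg C in dark, in 50 mM Tris pH 8.0 buffer with 300 mM NaCl. Glutathione donor and nickel acceptor beads followed; AlphaScreen signal read after 1 h.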
# Six1-Eya2 blk – qHTS Assay for Inhibitors of the Six1/Eya2 Interaction. Homeobox protein SIX1 (Homo sapiens) + Protein phosphatase EYA2 (Homo sapiens), …. AlphaScreen GST-Six1/His-Eya2 binding, biochemical; stronger effect = lower value. activity change, % (no concentration beside the values). actives 0.56% (n = 360,000). AID 651725, 2012; in the data active = activity change below about -65%; inconclusive = mostly about -30% to -63%; also: % is scaled to controls: 0 for no effect and ±100 for the full control effect
#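 Six1/Eya2 binding was read as AlphaScreen signal after compounds were pinned into GST-Six1 plus His-tagged Eya2 (5X stock 250/500 nM) in pH 8.0 Tris/NaCl/TCEP buffer, beads added, then incubated 1 h, 37 C, dark.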
# BAZ2B block – qHTS Assay for Inhibitors of BAZ2B. AlphaScreen BAZ2B-H3K14Ac peptide displacement. Bromodomain adjacent to zinc finger domain protein 2B (Homo sapiens), Q9UIF8. actives 4.4% (n = 360,000). Potency, µM (doses to about 114 µM), inactives show top-dose activity change, negative = inhibition, actives largely listed as inhibitors; also: potency is read from the fitted curve at half-maximal effect; % is scaled to controls: 0 for no effect and ±100 for the full control effect; nearly all actives have a fitted effect of over 60% in size
#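 Compounds, titrated to a top concentration of 110 uM, were incubated 30 min at room temperature with preformed BAZ2B/acetyl-K14 H3 peptide complex (50 nM each). Proximity signal was measured by AlphaScreen after 20 min with beads.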
# G9a block – qHTS Assay for Inhibitors of Histone Lysine Methyltransferase G9a | Histone-lysine N-methyltransferase EHMT2 (Homo sapiens), Q96KQ7 | G9a H3K9 monomethylation, AlphaScreen, 2 h | Potency, µM (highest dose often 102 µM), inactives show at the highest dose activity, negative = inhibition, usual class: inhibitors | actives 8.8% (n = 350,000); also: potency is read from the fitted curve at half-maximal effect; % is scaled to controls: 0 for no effect and ±100 for the full control effect; nearly all actives have a fitted effect of over 75% in size
#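 Methyltransferase reactions run at room temperature for 2 h (20 nM enzyme, 500 nM biotin-H3K9 peptide, 20 uM SAM) after a 15 min compound preincubation; product detected by AlphaScreen beads and anti-H3K9me1 antibody.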
# JMJD2A Tudor – qHTS Assay for Inhibitors of JMJD2A-Tudor Domain. Potency, µM (highest dose often 114 µM), for the others: at the top dose activity change, negative = inhibition, most hits filed as inhibitors. actives 4.4% (n = 390,000). AID 504339, 2011. AlphaScreen JMJD2A-Tudor / H3K4me3 peptide binding. Lysine-specific demethylase 4A (Homo sapiens), O75164; also: potency is read from the fitted curve at half-maximal effect; % is scaled to controls: 0 for no effect and ±100 for the full control effect; nearly all actives have a fitted effect of over 50% in size
# Target sequence (O75164 whole entry, looked up, the tested form may be a part): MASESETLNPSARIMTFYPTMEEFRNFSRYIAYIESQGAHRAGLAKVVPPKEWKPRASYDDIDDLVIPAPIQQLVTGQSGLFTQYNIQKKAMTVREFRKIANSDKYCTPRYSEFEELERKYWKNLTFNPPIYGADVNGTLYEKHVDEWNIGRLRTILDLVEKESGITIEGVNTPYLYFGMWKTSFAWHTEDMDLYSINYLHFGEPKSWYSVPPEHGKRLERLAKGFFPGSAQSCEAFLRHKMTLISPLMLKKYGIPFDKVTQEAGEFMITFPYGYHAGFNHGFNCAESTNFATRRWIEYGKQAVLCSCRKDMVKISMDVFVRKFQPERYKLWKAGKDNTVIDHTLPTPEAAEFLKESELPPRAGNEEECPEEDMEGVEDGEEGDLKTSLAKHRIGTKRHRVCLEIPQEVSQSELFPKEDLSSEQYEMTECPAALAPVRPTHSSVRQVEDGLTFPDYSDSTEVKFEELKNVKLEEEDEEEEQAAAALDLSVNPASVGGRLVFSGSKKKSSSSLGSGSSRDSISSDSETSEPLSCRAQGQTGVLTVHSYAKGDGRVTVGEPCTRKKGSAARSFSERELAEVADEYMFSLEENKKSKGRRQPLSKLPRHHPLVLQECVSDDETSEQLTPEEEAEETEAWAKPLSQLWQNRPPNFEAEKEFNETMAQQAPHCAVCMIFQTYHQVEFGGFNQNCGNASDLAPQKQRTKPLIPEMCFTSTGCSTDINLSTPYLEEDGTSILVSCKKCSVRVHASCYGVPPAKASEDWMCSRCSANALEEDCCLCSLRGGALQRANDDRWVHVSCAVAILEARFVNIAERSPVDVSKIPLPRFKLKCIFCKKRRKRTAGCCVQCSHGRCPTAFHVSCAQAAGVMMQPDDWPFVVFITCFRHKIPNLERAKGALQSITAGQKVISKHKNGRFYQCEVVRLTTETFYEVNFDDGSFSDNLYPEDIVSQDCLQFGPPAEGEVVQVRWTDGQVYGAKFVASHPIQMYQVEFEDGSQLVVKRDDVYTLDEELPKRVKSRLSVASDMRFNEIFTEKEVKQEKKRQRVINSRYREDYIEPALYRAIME
# HP1b binding inh – HTS for Inhibitors of HP1-beta Chromodomain Interactions with Methylated Histone Tails; Chromobox protein homolog 1 (Homo sapiens), P83916; AlphaScreen HP1-beta / biotin-H3K9me3 peptide binding; Potency, µM (highest dose often 114 µM), inactives show top-dose activity change, negative = inhibition, usual class: inhibitors; actives 0.56% (n = 390,000); AID 540317, 2011; also: potency is read from the fitted curve at half-maximal effect; nearly all actives have a fitted effect of over 70% in size
#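 HP1-beta protein (50 nM final) preincubated 30 min at room temperature with biotinylated H3(1-18)K9me3 peptide (50 nM) in PBS pH 7.4, 0.01% Tween-20, then compound added for 30 min. AlphaScreen streptavidin donor/nickel chelate acceptor beads (10 ug/mL final), 30 min dark, luminescence read.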
# Active calls of the source: *; ? = inconclusive; nt = not tested or not shown; ! = a repeat was not active; [ ] = dose if it differs, or a comment. Unless noted, calls follow the shape of the dose curve; as a rule, active = well fitted inhibition curve with a large enough effect; inconclusive = small, poorly fitted or top-dose-only effect; inactive = no such curve, though single readings can be large or run the other way.
SMILES,CtBP-E1A inh,Six1-Eya2 blk,BAZ2B block,G9a block,JMJD2A Tudor,HP1b binding inh
O=C1C(=O)N(CCCn2ccnc2)C(c2cccc(Br)c2)/C1=C(\O)c1ccc2c(c1)OCCO2 (stereo unspecified),-16.0,-5.8,-5.1%,?,?,13.3%
NC(=O)C1CCN(c2nc(-c3cccnc3)cs2)CC1,nt,nt,-2.9%,-3.9%[12.7 µM],79.4µM*,38.5%
c1ccc(C2=Nc3cccnc3C(c3ccccc3)=NN2)cc1,-0.9,-5.6,-13.6%,-30.4%,-28.8%,15.0%
C/C(CCC(C)C)=N\NC(=S)Nc1cc(S(=O)(=O)N2CCOCC2)ccc1N1CCOCC1,-14.9,-11.3,-31.9%,25.1µM*,-36.2%,-22.4%
COc1ccc(Nc2nc3ccc(OC)cc3s2)cc1,0.0,-4.2,56.2µM*,39.8µM*,?,-27.1%
COc1ccc(N2C(=O)/C(=C\c3ccco3)N=C2SCC(=O)NC(C)C)cc1Cl,5.1,1.9,?,?,-18.8%,-7.4%
CCOC(=O)C(C)Oc1ccc2c(-c3cccc([N+](=O)[O-])c3)cc(=O)oc2c1 (stereo unspecified),3.3,-10.6,-12.7%,35.5µM*,-25.1%,6.5%
O=C(Cc1ccc(Br)cc1)NNC(=O)c1cccs1,2.7,4.2,nt,nt,-12.4%,31.6%
CC(C)(C)c1ccc(C(=S)N2CCN(c3ccccc3)CC2)cc1,-16.5,-23.0,-34.3%,20µM*,-35.9%,?
COc1ccc(Cn2nnnc2C(c2ccc(N(C)C)cc2)N2CCC(C(N)=O)CC2)cc1 (stereo unspecified),-3.9,-17.2,50.1µM*,12.6µM*,?,?
CN(C)CCNC(=O)c1ccc2c(c1)NC(=O)c1ccccc1S2,nt,2.4,-7.6%,44.7µM*,-10.4%,10.0%
COc1ccccc1C(=O)Nc1nc2ccccc2s1,-2.0,4.1,38.4%,5.3%[0.501 µM],-4.3%,39.2%
COc1ccccc1NC(=O)C1=C(C)Nc2nc(CCCO)nn2C1c1cccnc1 (stereo unspecified),2.6,-8.1,-5.1%,50.1µM*,2.8%,27.0%
C=CCN1C(=O)/C(=N/n2cnnc2)c2ccccc21,-0.6,4.6,-33.2%,0.5%[12.7 µM],-10.4%,6.7%
CCOc1ccccc1NC(=S)NC(=O)C1CC1,4.8,-1.3,-11.3%,nt,-2.7%,25.9%
Cc1ccccc1OCCCC(=O)Nc1ccc(N2CCOCC2)cc1,-21.9,-11.7,0.6%,44.7µM*,-21.5%,9.1%
OC(c1ccc2c(c1)OCO2)c1nccc2ccccc12 (stereo unspecified),38.2,19.0,-23.9%,44.7µM*,?,54.1%
O=[N+]([O-])c1cccc(-c2ccc(C(=S)N3CCOCC3)o2)c1,-25.3,-26.0,28.2µM*,nt,44.7µM*,?
CC(=O)CC1OC(=O)C(Br)=C1NCc1ccccc1 (stereo unspecified),7.6,-0.9,-1.9%,35.5µM*,-19.0%,-22.4%
COC(=O)CC1Oc2ccc(C)cc2-n2cc(-c3ccc(F)cc3)nc21 (stereo unspecified),nt,nt,-26.5%,-25.6%[59 µM],-15.7%,19.0%
Cc1ccc(OCCN2CCN(c3nc(NCc4ccco4)c4ccccc4n3)CC2)cc1,-1.6,-11.8,?,?,56.2µM*,-33.5%
COc1ccc(CCn2c3c(c(=O)[nH]c2=S)CN(CC(C)C)CN3)cc1OC,nt,nt,nt,nt,-4.8%,34.9%
CCCNC(=O)C1(C)CCN1C(=O)c1cc(C)n(C)n1 (stereo unspecified),4.7,8.1,nt,nt,nt,nt
C=CCOc1cccc(CNCc2ccncc2)c1,-2.3,5.7,-33.7%,-46.0%[59 µM],-35.5%,28.9%
CSc1nsc(/C=C/Nc2cccc(Cl)c2)c1C#N,-10.9,8.6,?,10µM*,?,-12.0%
SMILES,CtBP-E1A inh,Six1-Eya2 blk,BAZ2B block,G9a block,JMJD2A Tudor,HP1b binding inh
CCc1ccc(C(=O)c2cn(CC(=O)Nc3ccc(OC)cc3)c3cc4c(cc3c2=O)OCCO4)cc1,nt,nt,1.3%,0.7%[59 µM],-11.9%,21.7%
O=C(NNC1=NCCC1)c1ccc(Br)cc1,-6.1,7.7,-1.3%,-4.1%,-6.1%,40.7%
Cc1cc(C(=O)N2CCCC(N3CCN(c4cccc(C(F)(F)F)c4)CC3)C2)c(C)o1 (stereo unspecified),-3.3,-12.1,-38.2%,79.4µM*,-19.2%,12.8%
CN(Cc1nccs1)C(=O)c1ccc(OC2CCN(Cc3ccccn3)CC2)cc1,-6.1,6.9,-12.2%,nt,-4.9%,15.8%
O=C(O)c1ccccc1NCc1ccncc1,-7.0,-1.3,-39.0%,39.8µM*,-4.5%,31.5%
CC(=O)c1c(COC(=O)c2cccc(C)c2)nc2ccccc2[n+]1[O-],nt,-4.3,-25.4%,?,?,11.2%
O=[N+]([O-])c1ccc(Oc2cc(NC3CCCCCCC3)c([N+](=O)[O-])cc2[N+](=O)[O-])cc1,-14.7,-17.6,?,39.8µM*,?,-3.3%
CCc1nnc(NS(=O)(=O)c2ccc(NC(=S)NC(=O)c3ccc(OC)c(OC)c3)cc2)s1,nt,7.3,-35.2%,?,-22.2%,1.7%
COc1ccc(C(=O)CN2C(=O)C(C)(C)Oc3ccc(C(=O)N4CCCCCC4)cc32)cc1,-3.2,-3.0,-3.5%,-18.7%[59 µM],-16.3%,19.8%
Clc1ccc(Oc2ccccc2)c2ncccc12,0.2,6.5,32.7%,-5.4%[2.33 µM],18.5%,58.9%
Cn1nccc1NC(=O)NC(=O)c1c(Cl)cccc1Cl,nt,6.1,-2.7%,19.5%,-6.3%,30.0%

# Compound activity as filed in PubChem BioAssay.
